High-throughput results from PubChem BioAssay.
Sampled rows, rich in hits. Any-hit rate of the full collection: about 7.7%.
FMDV inh = blocks foot and mouth disease virus | 1.2% of 410,000 active | FMDV antiviral cell-based qHTS | Potency, µM (titrated, usually from 57.9 µM), actives largely listed as inhibitors; calls by dose curve; tested in HEK293T cells; further: read-out not given here; nearly all actives have a fitted effect of over 45% in size
Tb PYK inh = T. brucei pyruvate kinase inhibition; Potency, µM (top dose mostly 76.8 µM), hits mostly inhibitors; 0.12% of 410,000 active; TbPYK enzyme, Kinase-Glo Plus ATP luminescence, 45 min; Q57TT1; further: nearly all actives have a fitted effect of over 50% in size
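Screened from lowest to highest concentration, compounds were pinned into TbPYK/substrate mixtures, and ADP (130 uM final) was added. Plates sat at room temperature for 45 min prior to Kinase-Glo Plus detection by luminescence.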
Giardia FBPA inh = Giardia lamblia aldolase inhibition | A8B2U2 | purified Giardia FBPA | Potency, µM (highest dose often 59.6 µM), most hits filed as inhibitors | 0.71% of 290,000 active; further: nearly all actives have a fitted effect of over 55% in size
Target sequence (A8B2U2 whole entry, looked up): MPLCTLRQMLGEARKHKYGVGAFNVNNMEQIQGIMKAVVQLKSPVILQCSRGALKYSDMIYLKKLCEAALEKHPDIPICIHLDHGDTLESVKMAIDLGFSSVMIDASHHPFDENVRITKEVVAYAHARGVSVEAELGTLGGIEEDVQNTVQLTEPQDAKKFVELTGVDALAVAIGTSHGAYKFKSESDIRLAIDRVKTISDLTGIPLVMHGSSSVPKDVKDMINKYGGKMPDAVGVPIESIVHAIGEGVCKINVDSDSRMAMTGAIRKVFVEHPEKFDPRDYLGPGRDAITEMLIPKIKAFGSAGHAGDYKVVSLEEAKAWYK
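Giardia FBPA (40 nM reagent) was preincubated 10 min at RT with compound (up to 57.5 uM final), then substrate plus GAPDH/TPI/NAD/arsenate coupling system with diaphorase/resazurin was added; resorufin fluorescence (525/598 nm) was read after 20 min.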
HCMV inh = inhibitors of human cytomegalovirus | 4.5% of 410,000 active | HFF cells, HCMV-luciferase reporter, 72 h; hits give low values | activity change, negative = inhibition, % at 57.5 µM; in the data active means activity change below about -60%; inconclusive means no clear call, values can overlap the other calls; inactive means above about -39%
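Two compound doses tested in HFFs infected with HCMV-luciferase, MOI 1 PFU/cell, 72 h at 37C. Lysate luminescence read with OneGlo; data normalized against buffer-only and 10uM Salinomycin inhibitor controls.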
Sm TGR block = blocks Schistosoma mansoni thioredoxin glutathione reductase. Q962Y6. purified TGR, DTNB reduction, TNB absorbance 405 nm. Potency, µM (top dose mostly 114 µM), hits mostly inhibitors. 3% of 360,000 active. AID 485364; further: nearly all actives have a fitted effect of over 60% in size
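TGR 20 nM + NADPH 100 uM (dispensed conc.), cpd preinc 15 min RT; start with NADPH (500 uM addition) then DTNB (15 mM addition). Kinetic TNB absorbance, 405 nm filter. Four-parameter Hill fit across titration.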
RE007 growth inh = less growth of the S. pombe RE007 Vpr strain; S. pombe RE007 Vpr strain, BacTiter-Glo ATP luminescence, 24 h; Potency, µM (series often up to 92.2 µM), actives largely listed as inhibitors; 0.21% of 360,000 active; AID 651644; active means well fitted falling curve with a large enough effect; inconclusive means small, poorly fitted or top-dose-only effect; inactive means no such curve, though single readings can be large or run the other way; further: nearly all actives have a fitted effect of over 50% in size
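Fission yeast strain RE007, carrying one chromosomally integrated HIV-1 vpr copy, was seeded at OD 0.01 in PMG+AL medium with 23 nL pinned compound. After 24 h at 30 °C and 99% humidity, viability was read by BacTiter-Glo luminescence.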
Hits are given with their value; . = inactive; ? = inconclusive; / = no result shown; [ ] = remark or other dose. Unless noted, the call rests on the fitted dose curve; in most records, active means well fitted curve in the direction sought with a large enough effect; inconclusive means small, poorly fitted or top-dose-only effect, or another doubt; inactive means no such curve, though single readings can be large; an effect the other way counts as inactive or inconclusive.

SMILES	FMDV inh	Tb PYK inh	Giardia FBPA inh	HCMV inh	Sm TGR block	RE007 growth inh
O=C(CCn1c(=O)c2ccccc2n(Cc2cccc(F)c2)c1=O)NCc1ccc2c(c1)OCO2	.	.	/	.	.	/
Fc1ccc(Nc2ncnc3ccc(-c4ccoc4)cc23)cc1	.	/	.	/	/	/
CC(C)CCn1c(SCC(=O)c2ccccc2)nc2c1c(=O)[nH]c(=O)n2C	.	.	.	.	.	.
O=C(/C(=C/O)N=Nc1ccc(Cl)cc1)c1ccncc1	32µM	.	/	.	.	20µM
Cn1cc(CNCc2cn[nH]c2-c2ccc(F)cc2)c(-c2ccc3c(c2)OCCO3)n1	.	.	.	.	.	.
CCCn1c(CCC(=O)O)ccc1-c1ccc(F)cc1	/	.	.	.	?	.
CCN1C(=O)/C(=C/c2ccc3c(c2)CCN3CCCCl)C(=O)NC1=S	?	?	.	.	8.9µM	?
CC(C)N(C(=O)N1CCN(c2ccnc3cc(Cl)ccc23)CC1)C(C)C	?	.	.	-89.8	.	.
C=CCn1cc(/C=N/Nc2nc3ccccc3[nH]2)c2ccccc21	.	.	.	.	.	.
O=C(OCc1cc(=O)n2nc(C3CC3)sc2n1)c1cccc(NC(=O)c2ccccc2Cl)c1	?	.	/	.	.	/
CCC(=O)Nc1ccc(/C(C)=N\NC(=O)c2ccc(C)s2)cc1	.	.	.	.	.	.
COc1ccc(/C=N/NC(=O)c2cccnc2)cc1COc1ccc(NC(C)=O)cc1	.	.	.	.	.	.
COc1ccc(Cn2c(CCC(=O)NCc3cccc(Cl)c3)nc3cccnc32)cc1	.	.	/	.	.	/
COc1ccccc1C(=O)Nc1ccc(C(=O)OCc2cc(=O)n3nc(C)sc3n2)cc1	16µM	.	/	.	.	/
Cc1cc(C)nc(NC(=O)c2ccc3c(c2)OCO3)c1	/	/	.	/	.	/
Cc1cccc(Nc2nnc(-n3nc(C)cc3C)c3ccccc23)c1	.	.	/	.	.	/
CCc1ccc(NC(=O)C(=O)NCC(c2ccc3c(c2)OCO3)N2CCN(C)CC2)cc1 (configuration not stated)	.	.	/	.	.	/
Cn1c(SCc2ccc(F)cc2)nc2ccc(C(=O)NCc3ccc(F)cc3)cc21	?	.	/	-68.6	.	/
COc1cc2c(c(OC)c1OC)-c1ccc(SC)c(=O)cc1C(NC=O)CC2 (configuration not stated)	.	.	/	-97.5	/	.
Cc1ccnn1CC(=O)N1CCOc2c(cc(-c3csc4ccccc34)cc2OC2CCOC2)C1 (configuration not stated)	.	/	/	/	/	/
Cc1ccc(COC(=O)c2cc([N+](=O)[O-])ccc2N2CCOCC2)cc1	/	/	.	-63	.	/
COc1ccc(C(=O)/C=C2\Sc3ccccc3N2C)cc1	.	.	?	.	/	.
Cc1cc(/C=C2/NC(=O)NC2=O)c(C)n1C	.	.	?	.	14µM	.
CC(C)C[C@@H](C(=O)N[C@@H](Cc1c[nH]c2ccccc12)C(N)=O)N1C[C@]2(CCCN2C(=O)[C@H](Cc2ccccc2)NC(=O)[C@H](Cc2ccccc2)NC(=O)[C@H](CCC(N)=O)NC(=O)[C@H](CCC(N)=O)NC(=O)[C@@H]2CCCN2C(=O)[C@H](CCCCN)NC(=O)[C@@H]2CCCN2C(=O)[C@@H](N)CCCNC(=N)N)CC1=O	/	/	.	/	/	/
CC(=O)c1cccc(NC(=O)c2ccccc2OCc2ccc(F)cc2)c1	.	.	.	.	.	.
SMILES	FMDV inh	Tb PYK inh	Giardia FBPA inh	HCMV inh	Sm TGR block	RE007 growth inh
O=[N+]([O-])c1cnc(Sc2ccncn2)s1	40µM	.	.	-99	0.32µM	1µM
CCO[C@@H](Cc1ccc(OCCc2ccc(OS(C)(=O)=O)cc2)cc1)C(=O)O	/	.	/	.	/	/
COc1cc2c(cc1OC)CN(C(=O)c1ccco1)CC2	.	.	.	.	?	.
CC(=O)c1cccc(-n2c(CCC(=O)O)ccc2-c2ccccc2)c1	.	.	.	.	18µM	.
CCC(C)N1C(=O)/C(=C\c2cc3c4c(c2)CCCN4CCC3)C(=O)NC1=S (configuration not stated)	32µM	?	.	.	?	.
CN(c1ccccc1)S(=O)(=O)c1cccc(NC(=O)CCNC(=O)c2ccc(Cl)cc2)c1	32µM	.	/	.	.	.
C[C@]12CC[C@H](O)C[C@H]1CC[C@@H]1[C@@H]2C[C@@H](O)[C@]2(C)[C@@H](C3=CC(=O)OC3)CC[C@]12O	?	.	/	-100	.	.[18.4 µM]
Cc1ccc2c(c1)C1C=CCC1C(C(=O)O)N2 (configuration not stated)	/	/	.	/	0.71µM	/
COc1ccc(-c2nc(CSCC(=O)N3CCN(c4cccc(C)c4C)CC3)c(C)o2)cc1OC	25.1µM	.	/	-93.3	.	/
COc1ccc(S(=O)(=O)Nc2cccc(C(C)=O)c2)cc1Br	.	.	.	.	/	.
CNc1ccccc(C(=O)/C=C/c2ccccc2OC)c1=O	?	.	11µM	.	2.8µM	.
COc1ccc(-c2nc(/C=C3\C(C)=Nc4ccccc43)c(O)o2)cc1	.	.	.	.	44.7µM	.
O=C(COc1ccc(C(=O)c2ccc(F)cc2)cc1)NCc1ccc(F)cc1	.	.	.	-78	.	.
Cn1c(=O)n(CCOc2ccccc2Cl)c2ccccc21	.	.	.	.	.	.
O=S(=O)(c1ccc(NC(=S)NCc2cccnc2)cc1)N1CCCCC1	.	.	.	.	32µM	.
COc1ccc(-n2c(CCC(=O)O)ccc2-c2ccc(F)cc2)c(OC)c1	.	.	.	.	45µM	.
CC(=O)c1c(C)n(Cc2ccccc2Cl)c2ccc(O)cc12	?	.	.	-62.0	.	.
N/C(=N\OC(=O)c1ccc2c(c1)OCO2)c1cccc([N+](=O)[O-])c1	.	.	.	?	/	.
CCCCCc1cc(=O)oc2c(C(CCN(CC)CC)c3ccc(N(C)C)cc3)c(OC)cc(OC)c12 (configuration not stated)	.	.	.	-75	.	.
CCC(C)c1ccc2oc(-c3ccc(NC(=O)Cn4cnc5c(=O)n(C)c(=O)n(C)c54)cc3)nc2c1 (configuration not stated)	.	.	.	-73	.	.
CC(C)(Oc1ccc(Cl)cc1)C(=O)NCc1ccncc1	.	.	.	.	.	.
CCOc1ccc(CCNC(=O)c2cc3c(-c4ccccc4F)nn(C)c3s2)cc1OCC	?	.	/	-65.2	.	/
